# In the library only some 14% were active in any assay of this set; here they are far more common.
# HCMV antiviral: qHTS Assay for inhibitors of the human cytomegalovirus (HCMV); HFF cells, HCMV-luciferase reporter, 72 h; active compounds read low; activity change, negative = inhibition, % at 57.5 µM; 410,000 compounds, 4.5% hits; AID 1259415, 2018; in the data active = activity change below about -60%; inconclusive = no clear call, values can overlap the other calls; inactive = above about -39%
#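 Two compound doses tested in HFFs infected with HCMV-luciferase, MOI 1 PFU/cell, 72 h at 37C. Lysate luminescence read with OneGlo; data normalized against buffer-only and 10uM Salinomycin inhibitor controls.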
# MARV entry inh: qHTS for inhibitors of binding or entry into cells for Marburg Virus; Marburg virus pseudotyped entry inhibition, cell reporter; Potency, µM (top dose mostly 37.8 µM), for inactives: at the top dose activity change, negative = inhibition, actives largely listed as inhibitors; 300,000 compounds, 1.8% hits; AID 540276, 2011; calls by dose curve; tested in HEK293 cells; also: potency is read from the fitted curve at half-maximal effect
# Pf growth 96h: Primary qHTS for delayed death inhibitors of the malarial parasite plastid, 96 hour incubation | 320,000 compounds, 6.9% hits | Potency, µM (top dose mostly 28.7 µM), for the others: top-dose activity change, negative = inhibition, usual class: inhibitors | P. falciparum luciferase reporter growth, 96 h; also: potency is read from the fitted curve at half-maximal effect
#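 Erythrocytes infected with luciferase-expressing P. falciparum were dispensed at 2% hematocrit and 0.05% parasitemia (final), then incubated with compounds 96 hours at 37 C in 5% CO2. Luminescence after detection reagent addition reported growth.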
# Pf growth 48h: Primary qHTS for delayed death inhibitors of the malarial parasite plastid, 48 hour incubation. Potency, µM (highest dose often 28.7 µM), without a hit: at the highest dose activity change, negative = inhibition, hits mostly inhibitors. P. falciparum luciferase growth in erythrocytes, 48 h. 310,000 compounds, 5.9% hits; also: potency is read from the fitted curve at half-maximal effect
#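 First compound was added to culture medium, then infected red cells at 0.1% parasitemia and 2% hematocrit (final). After incubation at 37 C under 5% CO2, luciferase detection reagent was dispensed and light output recorded.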
# LASV entry inh: qHTS for Inhibitors of binding or entry into cells for Lassa Virus; Lassa virus pseudotype entry inhibition, cell reporter; Potency, µM (series often up to 37.9 µM), without a hit: at the highest dose activity change, negative = inhibition, hits mostly inhibitors; 300,000 compounds, 1.2% hits; AID 540256, 2011; calls by dose curve; tested in HEK293 cells; also: potency is read from the fitted curve at half-maximal effect; nearly all actives have a fitted effect of over 50% in size
# HCV inhibitor: qHTS Assay for Inhibitors of Hepatitis C Virus (HCV). Potency, µM (top dose mostly 41.8 µM), inactives show at the top dose activity change, negative = inhibition, usual class: inhibitors. 340,000 compounds, 3.4% hits. Huh7.5.1 HCVcc-Cre infection, luciferase reporter, 44 h. AID 651820, 2012; also: potency is read from the fitted curve at half-maximal effect
#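 Cells (1,000/well) were plated 4 h before compound, then infected with HCVcc-Cre virus (~0.5 moi). After 44 h further culture, infection was read as luciferase luminescence following a 15 min substrate incubation at room temperature.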
# The depositor's hits bear a star; ? = inconclusive; / = not tested or not shown; [ ] = remark or other dose. Unless noted, calls follow the shape of the dose curve; as a rule, active = well fitted inhibition curve with a large enough effect; inconclusive = small, poorly fitted or top-dose-only effect, or another doubt; inactive = no such curve, though single readings can be large or run the other way. % is scaled to controls: 0 for no effect and ±100 for the full control effect.
SMILES,HCMV antiviral,MARV entry inh,Pf growth 96h,Pf growth 48h,LASV entry inh,HCV inhibitor
Cc1c(-c2ccco2)[n+](=O)c2c(n1[O-])CCCCC2,-16,8%,10%,/,4%,7%
Cc1nn(-c2ccc(F)cc2)c(Cl)c1/C=C/C(=O)N1CCNC(=O)C1,?,/,13µM*,-23%,/,5%
CC(NC(=O)c1ccc([N+](=O)[O-])o1)C1CC2CCC1C2 (stereo not drawn),/,-1%[46.1 µM],/,/,?,11µM*
Cc1cc(NC(=O)COc2ccc3ccccc3c2Br)no1,9,/,/,/,/,?
CC1=C(C)CC(C(=O)Nc2cccc(Cl)c2)C(C(=O)O)C1 (stereo not drawn),-4,-2%,71%,-14%,-14%,12%
CCn1c(CNC(=O)COc2ccc(C(C)C)cc2)nnc1SCC(=O)NC1CCCCC1C (stereo not drawn),?,-19%,10µM*,12µM*,-26%,-8%
COc1nnnc2c1sc1nc(N3CCOCC3)c3c(c12)CC(C)(C)OC3,/,/,23%,10%,/,/
O=C(NCc1cccc(OC(F)(F)F)c1)c1ccc2c(c1)S(=O)(=O)c1cc(Cl)ccc1C2=O,-4,/,/,/,/,9%
Cc1ccc(C)c(CN2C(=O)c3ccccc3S(=O)(=O)c3ccc(C(=O)NCCC4=CCCCC4)cc32)c1,-31,?,/,/,-22%[46.1 µM],/
NS(=O)(=O)c1ccc(CCNC(=O)CSc2nc3ccsc3c(=O)n2CCCCCC(=O)O)cc1,-21,20%[46.1 µM],-19%,6%,29%[46.1 µM],?
O=C(O)c1nn(Cc2csc(-c3ccccc3)n2)c(=O)c2ccccc12,-15,?,76%,-4%,-18%,8%
COc1ccc(CNc2ncnc3c2nnn3C)cc1,7,/,/,/,-2%[46.1 µM],/
CCCc1c(-c2ccccc2F)ncn1CCc1ccccc1OC,-95*,/,/,/,/,/
COc1ccc(-c2[nH]ncc2CN2CCN(Cc3cccs3)CC2)c(F)c1,-2,?,1%,2%,28%[46.1 µM],?
CCOC(=O)C1CCN(c2cc(C)nc3c(-c4ccccc4OC)c(C)nn23)CC1,-12,/,/,/,-5%[46.1 µM],/
Cc1ccc(NC(=O)CCn2nc(C)cc2C)c(C)c1,35,-1%,12µM*,0%,1%,?
CC(=O)OC[C@H]1O[C@@H](ON=C(C)CCN2CCCCc3nc(C)c(C)cc32)[C@H](OC(C)=O)[C@@H](OC(C)=O)[C@H]1OC(C)=O,/,1%[14.2 µM],/,/,/,/
COc1cc2c(cc1NC(=O)Cc1ccc(C)cc1)oc1ccccc12,-28,?,-29%,70%,9%,10µM*
O=C(CCn1c(=O)c2ccccc2n(Cc2cccc(Cl)c2)c1=O)NCCc1ccccc1,9,?,/,/,6%[46.1 µM],/
COc1ccc(CNCCC(c2ccc(OC(C)C)cc2)c2ccccc2OC)cc1OC (stereo not drawn),-98*,?,?,13µM*,?,13µM*
C/C(=N/NS(=O)(=O)c1ccc(C)cc1)c1c[nH]c2ccccc12,20,-28%[46.1 µM],1.3µM*,0%,12%[46.1 µM],6%
C=CCOc1c(Cl)cc(CNCCCN2CCOCC2)cc1OC,-10,10µM*,?,-11%,13%[46.1 µM],?
C/C(=N\NC(=O)C1(C)CC1(Br)Br)c1ccc(NC(=O)c2ccc(C)o2)cc1 (stereo not drawn),?,?,9.3µM*,?,?,?
O=C(CN(Cc1ccco1)Cc1cccs1)N1CCN(S(=O)(=O)c2cccc(F)c2)CC1,-14,/,?,13µM*,/,?
C#Cc1ccc([C@H]2C=C(C(=O)N3CCN(Cc4ccc5c(c4)OCO5)CC3)O[C@@H](OCC)[C@@H]2CCCO)cc1,?,/,4.1µM*,4.1µM*,/,?
SMILES,HCMV antiviral,MARV entry inh,Pf growth 96h,Pf growth 48h,LASV entry inh,HCV inhibitor
O=C(COC(=O)c1ccc(CO)cc1)c1ccc(S(=O)(=O)N2CCCCC2)cc1,-31,/,?,?,/,10%
Cc1ccc(NC(=O)CCC(=O)n2nc(C)cc2C)c(C)c1,35,2%,-7%,/,13%,14%
Cc1ccccc1/C=C(\C#N)c1nc(-c2ccc(Cl)cc2)cs1,-15,-13%[46.1 µM],/,/,-1%[46.1 µM],/
CC(=O)c1c(C)[nH]c(C(=O)CSc2nc3ccccc3n2C)c1C,-78*,?,?,0%,?,?
O=C(CSc1nc2ccccc2c(=O)n1CC1CCCO1)NCc1ccccc1 (stereo not drawn),12,-10%,20%,?,0%,-13%
CCCC1CCC(c2ccc(C(=O)NN)cc2)CC1 (stereo not drawn),-79*,-19%,50%,-30%,?,8%
CCN(CC)C(=O)Nc1cnc2ccccc2c1,42,-25%,2.3µM*,50%,25%,9%
O=C(CC1C(=O)N(c2ccccc2)C(=O)N1Cc1ccc2c(c1)OCO2)Nc1ccccc1 (stereo not drawn),-10,1%[46.1 µM],/,/,-12%[46.1 µM],/
NC(=O)C1CCN(C2=C(Cl)C(=O)c3ccccc3C2=O)CC1,79,?,?,?,?,2.5µM*
O=C(c1ccc2c(c1)OCO2)C1CCCN(Cc2ccc(OC(F)F)cc2)C1 (stereo not drawn),-11,/,10µM*,25%,/,13µM*
C=CC[C@@H](CC(=O)N[C@H](CO)Cc1ccccc1)C(=O)NCCOC(=O)[C@@H](CC=C)CC(=O)OC(C)(C)C,2,/,/,/,/,5%
O=c1oc2c(O)cccc2cc1-c1nc2ccccc2[nH]1,202,?,-11%,183%,?,-9%
Cc1cccc(Oc2cc(NC(=O)c3ccccc3)cc([N+](=O)[O-])c2)c1,-64*,?,?,-82%,?,?
OCCN(CC#CC(O)(c1ccccc1)c1ccccc1)CCO,-24,3%,31%,8%,?,3%
CCN(C(=O)COC(=O)c1cc([N+](=O)[O-])ccc1N1CCOCC1)C1CCCCC1,4,0%,?,?,12%,-17%

# Compound activity from PubChem.
